Measured values as given in PubChem BioAssay (NCI).
Compounds without any hit were thinned out: in the full panel of roughly 83,000, 20% have a hit.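 In brief: 96-well plates, 48 h treatment, single concentration, percent growth endpoint.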 Calls of active or inactive are those of the source. The calls were made as follows: active = growth percent below 10; inactive = the rest.

What was measured:
Assay in all cases: NCI-60 one-dose screen, 48 h (100 = growth as untreated, 0 = no growth, -100 = all killed)
NCI-H23 lung = conditions: 10 µM unless noted
NCI-H226 lung = conditions: 10 µM unless noted
NCI-H322M lung = conditions: 10 µM unless noted
HOP-62 NSCLC = conditions: 10 µM unless noted
NCI-H460 lung = conditions: 10 µM unless noted
HOP-92 NSCLC = conditions: 10 µM unless noted
NCI-H522 lung = conditions: 10 µM unless noted
A549/ATCC NSCLC = conditions: 10 µM unless noted
786-0 renal = conditions: 10 µM unless noted
COLO 205 colon = conditions: 10 µM unless noted
DU-145 prostate = conditions: 10 µM unless noted
MALME-3M melanoma = conditions: 10 µM unless noted
MDA-MB-231 breast = conditions: 10 µM unless noted
RXF 393 renal = conditions: 10 µM unless noted
SF-268 CNS = conditions: 10 µM unless noted
SF-295 CNS = conditions: 10 µM unless noted
SF-539 CNS = conditions: 10 µM unless noted
M14 melanoma = conditions: 10 µM unless noted
K-562 leukemia = conditions: 10 µM unless noted
UACC-257 melanoma = conditions: 10 µM

Measured: growth

COc1ccc2c(C3=C(c4cn(C)c5ccccc45)C(=O)NC3=O)coc2c1
active: NCI-H460 lung 9.16% | NCI-H522 lung -29.5% | COLO 205 colon 1.81% | RXF 393 renal -10.2% | SF-539 CNS 1.16%
inactive: NCI-H23 lung 34.8% | NCI-H226 lung 20.3% | NCI-H322M lung 58.4% | HOP-62 NSCLC 45.3% | HOP-92 NSCLC 25.3% | A549/ATCC NSCLC 38.7% | 786-0 renal 44.9% | DU-145 prostate 31.1% | MALME-3M melanoma 97.1% | MDA-MB-231 breast 30.4% | SF-268 CNS 67.6% | SF-295 CNS 36.3% | M14 melanoma 36.9%

COc1ccc2c(C3=C(c4c[nH]c5ccccc45)C(=O)N(O)C3=O)coc2c1
inactive: NCI-H23 lung 93% | NCI-H226 lung 74.9% | NCI-H322M lung 96.8% | HOP-62 NSCLC 84.7% | NCI-H460 lung 90.3% | HOP-92 NSCLC 96% | NCI-H522 lung 68.4% | A549/ATCC NSCLC 96.6% | 786-0 renal 93.8% | COLO 205 colon 99.2% | DU-145 prostate 103% | MALME-3M melanoma 94.8% | MDA-MB-231 breast 78.3% | RXF 393 renal 105% | SF-268 CNS 101% | SF-295 CNS 103% | SF-539 CNS 93.3% | M14 melanoma 94.4%

COc1cc2c3c(n(CCCN4CCC[C@H]4C(N)=O)c(=O)c2cc1OC)-c1cc2c(cc1C3=O)OCO2
inactive: NCI-H322M lung 26.1% | HOP-92 NSCLC 23.9% | NCI-H522 lung 22% | A549/ATCC NSCLC 30.7% | COLO 205 colon 16.4% | DU-145 prostate 16.2% | MALME-3M melanoma 27.5% | MDA-MB-231 breast 17.3% | SF-268 CNS 27.6%
active: NCI-H23 lung -3.5% | NCI-H226 lung -15% | HOP-62 NSCLC -0.224% | NCI-H460 lung 0.252% | 786-0 renal -10.3% | RXF 393 renal 7.89% | SF-295 CNS 7.46% | SF-539 CNS -2.78% | M14 melanoma 6.29%

N#C/C(=C\c1ccc(-c2ccc(F)cc2)o1)C(=O)Nc1ncc(Cc2ccc(Cl)cc2Cl)s1
active: NCI-H23 lung -37.2% | HOP-62 NSCLC -34.7% | NCI-H460 lung -74.2% | NCI-H522 lung -8.78% | 786-0 renal -28.3% | DU-145 prostate -46.5% | MALME-3M melanoma -52.7% | SF-268 CNS 1.24% | SF-295 CNS 3.15% | SF-539 CNS -2.12% | M14 melanoma 2.18%
inactive: NCI-H226 lung 69.3% | NCI-H322M lung 13.8% | HOP-92 NSCLC 36.7% | COLO 205 colon 66.8% | K-562 leukemia 15.5% | MDA-MB-231 breast 20.1% | UACC-257 melanoma 84.1%

Cn1cc(-c2nn3cc(-c4cccnc4)nc3s2)c2cc(F)ccc21
inactive: NCI-H23 lung 93.9% | NCI-H226 lung 75% | NCI-H322M lung 87.8% | HOP-62 NSCLC 71.6% | NCI-H460 lung 94.2% | HOP-92 NSCLC 60.5% | NCI-H522 lung 70.2% | A549/ATCC NSCLC 94.4% | 786-0 renal 110% | COLO 205 colon 83.2% | DU-145 prostate 98.1% | MALME-3M melanoma 70.3% | MDA-MB-231 breast 67% | RXF 393 renal 103% | SF-268 CNS 112% | SF-295 CNS 92.5% | SF-539 CNS 80.3% | M14 melanoma 84.8%

C=CCn1c(SCC(=O)Nc2cccc(C(=O)/C=C/c3cccc([N+](=O)[O-])c3)c2)nc2ccccc2c1=O
inactive: NCI-H23 lung 89.3% | NCI-H226 lung 83.6% | NCI-H322M lung 95.4% | HOP-62 NSCLC 108% | NCI-H460 lung 93.4% | HOP-92 NSCLC 82.1% | NCI-H522 lung 89.3% | 786-0 renal 94.8% | COLO 205 colon 117% | DU-145 prostate 94.1% | MALME-3M melanoma 90.1% | MDA-MB-231 breast 90.1% | RXF 393 renal 84.6% | SF-268 CNS 92.5% | SF-295 CNS 93.5% | SF-539 CNS 96.7% | UACC-257 melanoma 99.3% | M14 melanoma 84.2%

COCCOc1ccc(-c2csc(NC(=O)CN3CCN(CCO)CC3)n2)cc1NS(=O)(=O)c1cccc2c(N(C)C)cccc12
inactive: NCI-H23 lung 78% | NCI-H226 lung 70.9% | NCI-H322M lung 68.4% | HOP-62 NSCLC 81% | NCI-H460 lung 98.2% | HOP-92 NSCLC 13.3% | NCI-H522 lung 24.1% | A549/ATCC NSCLC 92% | 786-0 renal 37.1% | COLO 205 colon 69.8% | DU-145 prostate 92.5% | MALME-3M melanoma 40.1% | MDA-MB-231 breast 79.3% | RXF 393 renal 65.1% | SF-268 CNS 90.5% | SF-295 CNS 70.3% | SF-539 CNS 61.9%
active: M14 melanoma -71.7%

CCOc1ccc2nc(NC(=O)Nc3ccccc3C)sc2c1
inactive: NCI-H23 lung 76.4% | NCI-H226 lung 38.3% | NCI-H322M lung 87% | HOP-62 NSCLC 49% | NCI-H460 lung 42.4% | HOP-92 NSCLC 126% | NCI-H522 lung 32.7% | 786-0 renal 64.9% | COLO 205 colon 49.9% | DU-145 prostate 70.3% | K-562 leukemia 14.6% | MALME-3M melanoma 48.6% | MDA-MB-231 breast 71.2% | RXF 393 renal 49.5% | SF-268 CNS 78.6% | SF-295 CNS 35.2% | SF-539 CNS 57.1% | UACC-257 melanoma 68.4% | M14 melanoma 23.4%

Cc1nn(-c2ccc(Br)cc2)c2nc(CCl)[nH]c(=O)c12
active: 786-0 renal -88.8%
inactive: NCI-H23 lung 103% | NCI-H226 lung 102% | NCI-H322M lung 104% | HOP-62 NSCLC 98.5% | NCI-H460 lung 109% | HOP-92 NSCLC 101% | NCI-H522 lung 85.5% | COLO 205 colon 103% | DU-145 prostate 110% | K-562 leukemia 75.6% | MALME-3M melanoma 106% | MDA-MB-231 breast 94.1% | RXF 393 renal 119% | SF-268 CNS 99.4% | SF-295 CNS 100% | SF-539 CNS 77% | UACC-257 melanoma 101% | M14 melanoma 101%

COc1cc(CNC(=O)Cc2ccccc2[N+](=O)[O-])ccc1OCC(=O)NO
inactive: NCI-H23 lung 102% | NCI-H226 lung 100% | NCI-H322M lung 107% | HOP-62 NSCLC 102% | NCI-H460 lung 114% | HOP-92 NSCLC 101% | NCI-H522 lung 102% | 786-0 renal 106% | COLO 205 colon 104% | DU-145 prostate 108% | K-562 leukemia 105% | MALME-3M melanoma 100% | MDA-MB-231 breast 102% | RXF 393 renal 116% | SF-268 CNS 102% | SF-295 CNS 105% | SF-539 CNS 95.9% | UACC-257 melanoma 105% | M14 melanoma 101%

COc1ccc(N2C(=O)c3cc(OC)c(OC)cc3NC2SCc2ccccc2)cc1 (stereo unspecified)
inactive: NCI-H23 lung 107% | NCI-H226 lung 102% | NCI-H322M lung 104% | HOP-62 NSCLC 107% | NCI-H460 lung 122% | HOP-92 NSCLC 112% | NCI-H522 lung 95.2% | 786-0 renal 117% | COLO 205 colon 109% | DU-145 prostate 110% | K-562 leukemia 88.6% | MALME-3M melanoma 95.2% | MDA-MB-231 breast 91.5% | RXF 393 renal 144% | SF-268 CNS 110% | SF-295 CNS 103% | SF-539 CNS 94.3% | UACC-257 melanoma 105%

CCCCCCNC(=O)Oc1ccc(/C(=C(\C)c2ccc(OC)cc2)c2ccc(OCCN(C)C)cc2)cc1
inactive: NCI-H23 lung 84.4% | NCI-H226 lung 105% | NCI-H322M lung 89% | HOP-62 NSCLC 89.8% | NCI-H460 lung 67.6% | HOP-92 NSCLC 50.4% | NCI-H522 lung 98% | 786-0 renal 62.3% | COLO 205 colon 90.4% | DU-145 prostate 96.8% | MDA-MB-231 breast 71.8% | RXF 393 renal 52.1% | SF-268 CNS 78.3% | SF-295 CNS 80.8% | SF-539 CNS 45.3%
active: K-562 leukemia 9.79% | MALME-3M melanoma 1.42% | UACC-257 melanoma 9.83% | M14 melanoma 6.24%

O=C1Nc2ccc(Cl)cc2/C1=C/c1ccc(OCc2ccc(Br)cc2F)cc1
inactive: NCI-H23 lung 98.6% | NCI-H226 lung 73.5% | NCI-H322M lung 99.6% | HOP-62 NSCLC 101% | NCI-H460 lung 103% | HOP-92 NSCLC 95% | NCI-H522 lung 100% | 786-0 renal 102% | COLO 205 colon 103% | DU-145 prostate 101% | K-562 leukemia 91.2% | MALME-3M melanoma 100% | MDA-MB-231 breast 94.7% | RXF 393 renal 85.3% | SF-268 CNS 98.5% | SF-295 CNS 103% | SF-539 CNS 99.4% | UACC-257 melanoma 101% | M14 melanoma 90.1%

CCOc1c(C#N)c(Nc2ccc(S(N)(=O)=O)cc2)c(C#N)c2nnc(C)n12
inactive: NCI-H23 lung 93.5% | NCI-H226 lung 105% | NCI-H322M lung 100% | HOP-62 NSCLC 104% | NCI-H460 lung 111% | HOP-92 NSCLC 98% | NCI-H522 lung 95.3% | 786-0 renal 110% | COLO 205 colon 105% | DU-145 prostate 109% | K-562 leukemia 110% | MALME-3M melanoma 99.1% | MDA-MB-231 breast 90.6% | RXF 393 renal 132% | SF-268 CNS 99% | SF-295 CNS 105% | SF-539 CNS 97.2% | UACC-257 melanoma 104% | M14 melanoma 100%

COc1ccc(NS(=O)(=O)c2ccc(-c3cnc(C4CC4)o3)cc2)cc1Cl
inactive: NCI-H23 lung 37.3% | NCI-H226 lung 35.5% | NCI-H322M lung 52.2% | HOP-62 NSCLC 30.2% | NCI-H460 lung 18.3% | HOP-92 NSCLC 55.4% | NCI-H522 lung 33.2% | 786-0 renal 46.7% | COLO 205 colon 12.4% | DU-145 prostate 24.1% | K-562 leukemia 10.1% | MALME-3M melanoma 50% | MDA-MB-231 breast 41.9% | SF-268 CNS 66.1% | SF-295 CNS 10.6% | SF-539 CNS 13.3% | UACC-257 melanoma 66.9% | M14 melanoma 21.1%
active: RXF 393 renal 0.101%

COc1ccc(-c2nc3cc(Cl)c(Cl)cc3n2CC(=O)N=Nc2c(O)[nH]c3ccc(Br)cc23)cc1
inactive: NCI-H322M lung 41% | NCI-H522 lung 14% | K-562 leukemia 21.6% | SF-539 CNS 14.9% | UACC-257 melanoma 61.9%
active: NCI-H23 lung -21.5% | NCI-H226 lung -16.2% | HOP-62 NSCLC -50.2% | NCI-H460 lung -42.5% | HOP-92 NSCLC -34% | 786-0 renal -17.3% | COLO 205 colon -37.9% | DU-145 prostate -48.4% | MALME-3M melanoma -38.5% | MDA-MB-231 breast 0.262% | RXF 393 renal -58.3% | SF-268 CNS 9.74% | SF-295 CNS -50% | M14 melanoma -48.8%
